A selection: hits, their analogues and other compounds. The true share with any hit is near 31%.
CYP2C19 inh – blockers of cytochrome P450 2C19 activity – biochemical, luminescence, ADME assay, primary screen; P33261; CYP2C19 Supersomes, luciferin-H EGE luminescence, 30 min; inhibition, % at 5 µM; 96,000 tested, 21% active; AID 778, 2007;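 active = CYP2C19 inhibition above a set limit at 5 µM in the primary screen, cut at about 50% in these data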;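 note: plate controls were negative control wells for no effect and 2.5 mM tranylcypromine positive control for full effect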
CYP2C19 act – human CYP2C19 activators, primary screen, biochemical, luminescence | AID 1025, 2008 | activation factor at 5 µM | recombinant CYP2C19, luciferin-H EGE luminescence; active compounds read high; 0 = fully inhibited enzyme, 1 = untreated enzyme | 96,000 tested, under 10 active | Cytochrome P450 2C19 (Homo sapiens), P33261;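 active = activation factor of at least 2 at 5 µM in the primary screen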;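 note: 0 = wells with 2.5 mM tranylcypromine and 1 = vehicle-only wells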
CYP2C9 act – human CYP2C9 activators, primary screen, biochemical, luminescence; 96,000 tested, 1.4% active; activation factor at 5 µM; recombinant CYP2C9, luciferin-H conversion; active compounds read high; factor 1 = untreated enzyme, 0 = blocked; Cytochrome P450 2C9 (Homo sapiens), P11712;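 active = activation factor of 2 or more for CYP2C9 at a 5 µM dose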;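 note: 0 = sulfaphenazole-blocked wells and 1 = vehicle-only wells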
PLAP activator – PLAP enzyme activators, biochemical, luminescence, HTS; Alkaline phosphatase, placental type (Homo sapiens), P05187; purified PLAP enzyme, luminescent substrate read-out; active compounds read high; activation fold at 20 µM; 96,000 tested, 1.2% active; AID 696, 2007; in the data active = activation fold above about 2
Target sequence (P05187 whole entry, looked up): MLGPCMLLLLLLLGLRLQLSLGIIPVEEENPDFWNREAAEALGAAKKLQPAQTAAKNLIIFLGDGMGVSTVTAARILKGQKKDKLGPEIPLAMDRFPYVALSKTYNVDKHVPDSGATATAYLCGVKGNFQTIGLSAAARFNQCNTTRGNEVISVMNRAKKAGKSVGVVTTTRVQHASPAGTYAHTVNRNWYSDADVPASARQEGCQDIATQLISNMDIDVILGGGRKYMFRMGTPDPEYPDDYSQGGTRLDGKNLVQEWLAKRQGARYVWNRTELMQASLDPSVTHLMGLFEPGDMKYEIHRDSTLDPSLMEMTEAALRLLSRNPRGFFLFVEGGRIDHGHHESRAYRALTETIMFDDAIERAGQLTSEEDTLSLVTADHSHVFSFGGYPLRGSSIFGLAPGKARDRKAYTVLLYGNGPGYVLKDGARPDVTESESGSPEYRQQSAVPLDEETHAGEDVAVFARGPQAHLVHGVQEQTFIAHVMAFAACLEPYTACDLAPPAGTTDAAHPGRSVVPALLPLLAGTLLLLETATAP
CYP2C9 inhib – blockers of cytochrome P450 2C9 activity – biochemical, luminescence, ADME assay, primary screen. P11712. CYP2C9 Supersomes, luciferin-H conversion. inhibition, % at 5 µM. 96,000 tested, 20% active;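 active = blocking of liver enzyme CYP2C9 beyond about 50% at 5 µM, limit read from the data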
An asterisk follows results filed as active.

For O=C1NC2(CCCCCC2)Cc2ccccc21 the results were CYP2C19 inh 44, CYP2C19 act 0.6, CYP2C9 act 1.1, PLAP activator 0.8 and CYP2C9 inhib -12.
CCC(C)(C)n1nnnc1C(c1ccc2ncccc2c1)N1CCN(Cc2ccc3c(c2)OCO3)CC1 (stereo not drawn) was read as CYP2C19 inh -4, CYP2C19 act 1, CYP2C9 act 1, PLAP activator 2.1* and CYP2C9 inhib 1.
Screening O=C(c1ccc(F)cc1F)N1CCN(c2ncccn2)CC1 returned CYP2C19 inh 44, CYP2C19 act 0.6, CYP2C9 act 1, PLAP activator 1 and CYP2C9 inhib -3.
`CCOC(=O)Nc1sc(C)nc1-c1ccccc1` gave CYP2C19 inh 61*, CYP2C19 act 0.4, CYP2C9 act 0.8, PLAP activator 0.9 and CYP2C9 inhib 18.
Screening Cc1cccc(CN2CCC(CNC(=O)C3CCCN(S(=O)(=O)c4cnc[nH]4)C3)CC2)c1 (stereo not drawn) returned CYP2C19 inh -6, CYP2C19 act 1.1, CYP2C9 act 1, PLAP activator 1.5 and CYP2C9 inhib -1.
Screening CC(=O)c1cccc(-n2nnnc2SCC(=O)Nc2ccccc2N2CCCCC2)c1 returned CYP2C19 inh 96*, CYP2C19 act 0, CYP2C9 act 0.1, PLAP activator 1.5 and CYP2C9 inhib 87*.
`Cc1ccc(OCC(=O)N2CCN(C(=O)c3cccs3)CC2)cc1` gave CYP2C19 inh 18, CYP2C19 act 0.8, CYP2C9 act 0.9, PLAP activator 1 and CYP2C9 inhib 6.
CC(C(=O)Oc1ccc2c(c1)OCO2)N1C(=O)c2ccccc2C1=O (stereo not drawn) was read as CYP2C19 inh 62*, CYP2C19 act 0.4, CYP2C9 act 0.6, PLAP activator 1.1 and CYP2C9 inhib 42.
For CC1CCN(C(=O)C2CCC(CNS(=O)(=O)c3cccc4cccnc34)CC2)CC1 (stereo not drawn) the results were CYP2C19 inh -2, CYP2C19 act 1, CYP2C9 act 2.9*, PLAP activator 1.6 and CYP2C9 inhib -191.
`COc1ccc(Sc2ccccc2CN(C)C)cc1OC` gave CYP2C19 inh 57*, CYP2C19 act 0.4, CYP2C9 act 0.7, PLAP activator 1.2 and CYP2C9 inhib 26.
Screening CCCOc1ccc(CC(CC(=O)O)(C(=O)O)C(=O)O)cc1 returned CYP2C19 inh 1, CYP2C19 act 1, CYP2C9 act 1.1, PLAP activator 1 and CYP2C9 inhib -6.
Screening COC(=O)CSC1=C(C#N)C(c2ccc(C(C)C)cc2)CC(=O)N1 (stereo not drawn) returned CYP2C19 inh -7, CYP2C19 act 1.1, CYP2C9 act 0.5, PLAP activator 1 and CYP2C9 inhib 46.
For COc1cccc(-c2cc(C(=O)N3C(C)CCCC3C)no2)c1 (stereo not drawn) the results were CYP2C19 inh 44, CYP2C19 act 0.6, CYP2C9 act 1.6, PLAP activator 1.7 and CYP2C9 inhib -55.
Cc1cc(Oc2ccc(C#N)cc2)nc(NCc2ccccc2)n1 was read as CYP2C19 inh 11, CYP2C19 act 0.9, CYP2C9 act 0.9, PLAP activator 0.7 and CYP2C9 inhib 9.
COc1ccc(/C=C(\C#N)c2nc3ccc(C)cc3[nH]2)cc1Oc1ccc(C(F)(F)F)cc1[N+](=O)[O-] was read as CYP2C19 inh 0, CYP2C19 act 1, CYP2C9 act 1.1, PLAP activator 0.9 and CYP2C9 inhib -9.
For COC(=O)c1[nH]cnc1C(=O)c1ccccc1 the results were CYP2C19 inh -2, CYP2C19 act 1, CYP2C9 act 1.1, PLAP activator 1.8 and CYP2C9 inhib -9.
N#Cc1ccc(CSc2ncnc3c2cnn3Cc2ccccc2)cc1 was read as CYP2C19 inh 11, CYP2C19 act 0.9, CYP2C9 act 0.8, PLAP activator 0.9 and CYP2C9 inhib 16.
O=C(NCN1CCc2ccccc2C1)c1ccccc1 was read as CYP2C19 inh 81*, CYP2C19 act 0.2, CYP2C9 act 0.8, PLAP activator 1 and CYP2C9 inhib 20.
For Cc1ccc(-c2nc(C)sc2CC(=O)NCc2ccco2)cc1 the results were CYP2C19 inh 56*, CYP2C19 act 0.4, CYP2C9 act 0.6, PLAP activator 1.3 and CYP2C9 inhib 42.
Screening COc1ccc(-c2cc(-c3ccccc3O)[nH]n2)cc1OC returned CYP2C19 inh 43, CYP2C19 act 0.6, CYP2C9 act 0.8, PLAP activator 2.8* and CYP2C9 inhib 23.
CCOC(=O)c1ccc(N2C(=O)CC(N(C)CCc3ccc(OC)c(OC)c3)C2=O)cc1 (stereo not drawn) was read as CYP2C19 inh 73*, CYP2C19 act 0.3, CYP2C9 act 0.4, PLAP activator 1.4 and CYP2C9 inhib 55*.
Nc1c(S(=O)(=O)c2cccs2)c2nc3ccccc3nc2n1Cc1ccc2c(c1)OCO2 was read as CYP2C19 inh 42, CYP2C19 act 0.6, CYP2C9 act 0.1, PLAP activator 1 and CYP2C9 inhib 91*.
CCOc1cccc(-c2nn3c(-c4ccco4)nnc3s2)c1 was read as CYP2C19 inh 14, CYP2C19 act 0.9, CYP2C9 act 0.9, PLAP activator 0.9 and CYP2C9 inhib 6.
For Cc1ccccc1[C@@H]1C(C#N)=C(N)S[C@H]1C(=O)c1ccccc1 the results were CYP2C19 inh 100*, CYP2C19 act 0, CYP2C9 act 0, PLAP activator 0.7 and CYP2C9 inhib 98*.
`Cc1ccc(S(=O)(=O)NC2=C(N3CCN(c4ccccc4F)CC3)C(=O)c3ccccc3C2=O)cc1` gave CYP2C19 inh 38, CYP2C19 act 0.6, CYP2C9 act 0.4, PLAP activator 1.3 and CYP2C9 inhib 61*.
CC(C)(NO)/C(=N/O)c1cccs1 was read as CYP2C19 inh 2, CYP2C19 act 1, CYP2C9 act 1, PLAP activator 1.1 and CYP2C9 inhib -4.
For Cc1nn(C)c(Cl)c1NC(=O)OCc1ccccc1 the results were CYP2C19 inh 33, CYP2C19 act 0.7, CYP2C9 act 1.5, PLAP activator 1 and CYP2C9 inhib -49.
For COc1ccccc1OCc1ccc(C(=O)NN)cc1 the results were CYP2C19 inh 62*, CYP2C19 act 0.4, CYP2C9 act 0.5, PLAP activator 1 and CYP2C9 inhib 46.
`CCOc1ccc(NC2=NCC(=O)N2CCc2ccccc2)cc1` gave CYP2C19 inh 67*, CYP2C19 act 0.3, CYP2C9 act 0.6, PLAP activator 1.7 and CYP2C9 inhib 44.
S=c1[nH]nc(COc2ccccc2)n1/N=C/c1ccc(Br)s1 was read as CYP2C19 inh 45, CYP2C19 act 0.6, CYP2C9 act 0.9, PLAP activator 1 and CYP2C9 inhib 12.
